This is part of a sample that, as a whole, favours compounds with a hit. Of some 79,000 tested, about 15% had one in any assay. A number with no mark means an inactive call. Calls of active or inactive are those of the source. No stated cut-off is given here; in the data, active means growth inhibition above about 70%; inactive means the rest.
What was measured:
[1] = NCI Yeast Anticancer Drug Screen. Data for the rad50 strain (AID 155);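 further: 0% = growth of vehicle-only cultures of the same strain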; settings: S. cerevisiae rad50 strain growth inhibition, stronger effect = higher value
Method in brief: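 Genetically altered yeast (DNA repair pathway); compound treatment; growth inhibition vs vehicle ctrl.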

[2] = NCI Yeast Anticancer Drug Screen. Data for the mec2-1 strain (AID 157); settings: S. cerevisiae mec2-1 strain, stronger effect = higher value
Method in brief: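 Readout is yeast growth inhibition, normalised to vehicle-treated controls, in the mec2-1 strain exposed to compound.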

[3] = NCI Yeast Anticancer Drug Screen. Data for the sgs1 mgt1 strain (AID 161);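 further: 0% = growth of cultures given vehicle only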; settings: S. cerevisiae sgs1 mgt1 strain, stronger effect = higher value
Method in brief: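 Growth of a repair-deficient yeast mutant was monitored after compound treatment and expressed as inhibition relative to vehicle-treated cultures.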

[4] = NCI Yeast Anticancer Drug Screen. Data for the cln2 rad14 strain (AID 165);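 further: 0% = growth equal to vehicle treated cultures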; settings: S. cerevisiae cln2 rad14 strain, stronger effect = higher value
Method in brief: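 Relative to vehicle controls, growth inhibition of compound-treated cln2 rad14 yeast was recorded.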

[5] = NCI Yeast Anticancer Drug Screen. Data for the bub3 strain (AID 167); settings: S. cerevisiae bub3 mutant strain, stronger effect = higher value
Method in brief: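 Yeast carrying a defined mutation is treated with each compound, and growth is compared with that of vehicle-exposed cells to give inhibition.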

[6] = NCI Yeast Anticancer Drug Screen. Data for the mlh1 rad18 strain (AID 175); settings: S. cerevisiae mlh1 rad18 strain growth inhibition, stronger effect = higher value
Method in brief: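 Test agents were incubated with a yeast strain of defined genotype (DNA damage repair defect). Inhibition of growth was derived by comparison with vehicle-exposed cultures.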

[7] = at 5.0 µM (retest, dose inferred, filed as 0.5)
[8] = at 50.0 µM (retest, dose inferred, filed as 5.0)

| Compound | growth inhibition [1, 7] | growth inhibition [1, 8] | growth inhibition ([1]; at 50.0 µM) | growth inhibition [2, 7] | growth inhibition [2, 8] | growth inhibition ([2]; at 50.0 µM) | growth inhibition [3, 7] | growth inhibition [3, 8] | growth inhibition ([3]; at 50.0 µM) | growth inhibition [4, 7] | growth inhibition [4, 8] | growth inhibition ([4]; at 50.0 µM) | growth inhibition [5, 7] | growth inhibition [5, 8] | growth inhibition ([5]; at 50.0 µM) | growth inhibition [6, 7] | growth inhibition [6, 8] | growth inhibition ([6]; at 50.0 µM) |
| --- | --- | --- | --- | --- | --- | --- | --- | --- | --- | --- | --- | --- | --- | --- | --- | --- | --- | --- |
| CCN(CCN1C(=O)C2CCCCC2C1=O)c1ccc(N=O)c(C)c1 (configuration not stated) | 71% (active) | 97% (active) | 98.8% (active) | 66% | 99% (active) | 98.8% (active) | 28% | 99% (active) | 97.9% (active) | 23% | 96% (active) | 88.6% (active) | 48% | 98% (active) | 99.1% (active) | 72% (active) | 97% (active) | 97.5% (active) |
| COc1ccc(CNc2nc3cc(C(F)(F)F)ccc3nc2C)cc1OC | -9% | 22% | 87.8% (active) | -34% | 39% | 91.3% (active) | 6% | 38% | 91.4% (active) | 11% | 74% (active) | 92.7% (active) | -30% | 18% | 89.7% (active) | -19% | 18% | 89.2% (active) |
| O=c1c2cc(Cl)ccc2[nH]c2cc(O)cc(O)c12 | -18% | 25% | 70.5% (active) | -43% | 3% | -12.4% | -9% | 11% | 21.5% | -15% | 16% | 11.9% | -13% | 39% | 15.1% | -20% | 45% | 15.9% |
| CCc1ccc(/C=C/C(=O)C2CN(CC)CCC2(O)/C=C/c2ccc(CC)cc2)cc1 (configuration not stated) | 4% | 99% (active) | 91.5% (active) | 2% | 99% (active) | 92.8% (active) | 2% | 99% (active) | 92% (active) | 4% | 99% (active) | 89.8% (active) | 8% | 98% (active) | 91.2% (active) | 13% | 99% (active) | 91.5% (active) |
| O=[N+]([O-])c1ccc(Sc2c3ccccc3nc3ccccc23)nc1 | 94% (active) | 99% (active) | 98.3% (active) | 82% (active) | 99% (active) | 97.5% (active) | 62% | 99% (active) | 97.7% (active) | 83% (active) | 98% (active) | 96.7% (active) | 49% | 99% (active) | 96.5% (active) | 66% | 99% (active) | 97.2% (active) |
| CCCCCCCCC(=O)NCCCNCCCNC(=O)CCCCCCCC | -17% | -17% | 69% | -18% | -18% | 50.2% | -4% | -4% | 66.3% | -22% | -22% | 92.2% (active) | -28% | -28% | 90.8% (active) | -11% | -11% | 89.3% (active) |
| c1ccc([P+](C[P+](c2ccccc2)(c2ccccc2)c2ccccc2)(c2ccccc2)c2ccccc2)cc1 | 98% (active) | 99% (active) | 47.4% | 98% (active) | 100% (active) | 99.5% (active) | 98% (active) | 99% (active) | 58.4% | 97% (active) | 99% (active) | 99.4% (active) | 98% (active) | 99% (active) | 99.7% (active) | 98% (active) | 99% (active) | 99.5% (active) |
| COc1cccc(/C=N/NC(=O)c2c(-c3ccccc3)noc2C)c1O | 47% | 70% (active) | 85% (active) | 26% | 86% (active) | 84.1% (active) | 45% | 82% (active) | 89.2% (active) | 25% | 51% | 83.3% (active) | 42% | 85% (active) | 85.5% (active) | 58% | 87% (active) | 81.8% (active) |
| CCOC(=O)CSC(=S)Nc1ccc(Cl)cc1 | 0% | 88% (active) | 88.9% (active) | -2% | 91% (active) | 21.1% | 5% | 95% (active) | 87.5% (active) | -5% | 36% | -26.8% | -9% | 61% | 50.5% | 6% | 98% (active) | 93.7% (active) |
| O=[N+]([O-])c1ccc(/C=N\OCc2cscn2)cc1 | 3% | 46% | 76.7% (active) | -11% | 74% (active) | 55.5% | -10% | 73% (active) | 62.4% | 0% | 31% | -13.4% | -6% | 88% (active) | -19.4% | 11% | 79% (active) | 71% (active) |
| Cc1nc(N)nc(-c2ccccc2)c1N=Nc1ccc(Cl)cc1 | -2% | 61% | 54.9% | 17% | 73% (active) | 29.1% | 1% | 74% (active) | 23.9% | -7% | 56% | 51.3% | -1% | 86% (active) | 88.2% (active) | -13% | 89% (active) | 81.7% (active) |
| O=[N+]([O-])c1cc(NC(=S)SCc2ccccc2)ccc1Cl | 92% (active) | 98% (active) | 98.8% (active) | 74% (active) | 99% (active) | 99.3% (active) | 92% (active) | 99% (active) | 99.2% (active) | 29% | 97% (active) | 99.1% (active) | 8% | 97% (active) | 99.2% (active) | 91% (active) | 99% (active) | 99.2% (active) |
| Cc1cccc(/C=N/Nc2ccccn2)n1 | 22% | 27% | 83% (active) | 17% | 37% | 78.8% (active) | 20% | 38% | 37.1% | 17% | 37% | 23.8% | 15% | 41% | 37.6% | 21% | 42% | 87.6% (active) |
| [O-]/[N+]1=[N+](\[O-])c2ccccc2CCc2ccccc21 | -1% | -4% | 3.8% | -1% | 1% | -4.65% | 4% | 1% | 40.1% | -1% | -4% | 1% | -1% | 0% | 15.4% | -3% | 3% | 1.6% |
